Experimental data from PubChem BioAssay AID504904 (The Scripps Research Institute Molecular Screening Center, 2011).
This is one part of the list. Activity calls are given as the source filed them. No stated cut-off is given here; in the data, active means activation above about 18%; inactive means the rest.

These compounds were tested against Mu-type opioid receptor (Homo sapiens) + Delta-type opioid receptor (Homo sapiens) (UniProt P35372+P41143) (assay: OPRM1-OPRD1 heterodimer formation agonism – cell-based, luminescence, confirmation (AID 504904;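 further: 0% = vehicle-treated cells and 100% = reference agonist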)). Conditions: cells, MOR-DOR heterodimerization, luminescence complementation; at 9.3 µM; hits give high values.
Mu-type opioid receptor (Homo sapiens) + Delta-type opioid receptor (Homo sapiens), sequence (P35372 whole entry, looked up): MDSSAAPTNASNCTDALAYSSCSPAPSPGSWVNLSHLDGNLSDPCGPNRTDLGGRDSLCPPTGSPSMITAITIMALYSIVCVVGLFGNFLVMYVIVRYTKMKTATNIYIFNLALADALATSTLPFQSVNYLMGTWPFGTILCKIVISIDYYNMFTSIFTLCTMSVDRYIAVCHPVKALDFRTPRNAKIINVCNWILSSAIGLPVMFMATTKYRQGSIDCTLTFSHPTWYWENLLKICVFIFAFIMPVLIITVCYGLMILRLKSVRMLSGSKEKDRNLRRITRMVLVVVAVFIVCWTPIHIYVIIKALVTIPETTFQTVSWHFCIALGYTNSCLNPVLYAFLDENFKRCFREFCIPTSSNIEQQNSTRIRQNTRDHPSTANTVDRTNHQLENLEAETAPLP
Mu-type opioid receptor (Homo sapiens) + Delta-type opioid receptor (Homo sapiens), sequence (P41143 whole entry, looked up): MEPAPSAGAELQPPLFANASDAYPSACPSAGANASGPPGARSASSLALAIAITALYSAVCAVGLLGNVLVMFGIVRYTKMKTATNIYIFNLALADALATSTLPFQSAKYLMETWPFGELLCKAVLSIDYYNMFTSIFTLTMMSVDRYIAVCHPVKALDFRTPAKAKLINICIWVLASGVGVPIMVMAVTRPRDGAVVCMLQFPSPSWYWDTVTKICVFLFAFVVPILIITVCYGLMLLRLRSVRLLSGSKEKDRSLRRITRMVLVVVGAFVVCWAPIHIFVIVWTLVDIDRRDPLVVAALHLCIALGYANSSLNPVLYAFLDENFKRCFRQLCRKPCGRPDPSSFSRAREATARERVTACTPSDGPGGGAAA

SMILES | activation
COc1cc(/C=N/NC(=O)Nc2ccccc2)ccc1OCCOc1ccccc1C | 17.1% (inactive)
CC(OC(=O)/C=C/c1ccccc1)C(=O)Nc1ccc(C(N)=O)cc1 (stereo not given) | -2.09% (inactive)
CCNS(=O)(=O)c1ccc(NC(=O)Nc2cccc(OC)c2)cc1 | 3.23% (inactive)
O=C1N/C(=C/c2cccs2)C(=O)N1Cc1ccc(F)cc1 | 35% (active)
N#CC(C(=O)c1ccc(S(=O)(=O)N2CCCCCC2)cc1)c1nc2ccccc2[nH]1 (stereo not given) | 6.41% (inactive)
CCCC(=O)NC(C)C(c1cccs1)N1CCN(c2ccccc2)CC1 (stereo not given) | 36.7% (active)
COCCCNc1nc2c(-c3cccc(C)c3)nnn2c2ccc(Cl)cc12 | 15.3% (inactive)
C=C(C)COc1ccc(-c2n[nH]c(C)c2-c2ccccc2)c(O)c1 | 13.3% (inactive)
CN(C)C(CNC(=O)c1cc2ccccc2o1)c1ccccc1 (stereo not given) | 1.4% (inactive)
Cc1ccc(S(=O)(=O)N(CC(=O)Nc2cccnc2)c2ccc(Br)cc2)cc1 | 20.6% (active)
COc1ccc(SC[C@H](Cc2ccccc2)N2CCN(CCc3ccccc3)CCC2=O)cc1 | 28.3% (active)
O=C(NC1=CC(=O)c2ccccc2C1=O)c1ccccc1 | 7.9% (inactive)
N#C/C(=C(/O)COC(=O)COc1ccc(Cl)cc1)c1nc2ccccc2[nH]1 | 13.4% (inactive)
CN(C)CCCN(C(=O)c1ccc(S(=O)(=O)N2CCCc3ccccc32)cc1)c1nc2ccc(F)cc2s1 | 8.38% (inactive)
Cc1ccc(OCC(=O)Nc2ccc(NC(=O)c3cccs3)cc2)c(C)c1 | 421% (active)
